Results: PubChem BioAssay AID615 (Sanford-Burnham Center for Chemical Genomics, 2007)
Out of some 21,000 compounds screened, fewer than 10 were called active.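 The calls were made as follows: active = inhibition above 50% at the 20 µM single-dose screen; inactive = the rest.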 The list is a sample of the results.

Biological target: Alkaline phosphatase, tissue-nonspecific isozyme (Homo sapiens) (UniProt P05186)
Experiment: blockers of alkaline phosphatase TNAP catalysis – biochemical, colorimetric, p-nitrophenol readout, primary screen (AID 615);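 also: 0% = DMSO only wells and 100% = 1 mM levamisole wells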
Settings: purified TNAP, pNPP hydrolysis, absorbance 405 nm; at 20 µM; stronger effect = higher value

Chain of Alkaline phosphatase, tissue-nonspecific isozyme (Homo sapiens) (P05186 whole entry, looked up): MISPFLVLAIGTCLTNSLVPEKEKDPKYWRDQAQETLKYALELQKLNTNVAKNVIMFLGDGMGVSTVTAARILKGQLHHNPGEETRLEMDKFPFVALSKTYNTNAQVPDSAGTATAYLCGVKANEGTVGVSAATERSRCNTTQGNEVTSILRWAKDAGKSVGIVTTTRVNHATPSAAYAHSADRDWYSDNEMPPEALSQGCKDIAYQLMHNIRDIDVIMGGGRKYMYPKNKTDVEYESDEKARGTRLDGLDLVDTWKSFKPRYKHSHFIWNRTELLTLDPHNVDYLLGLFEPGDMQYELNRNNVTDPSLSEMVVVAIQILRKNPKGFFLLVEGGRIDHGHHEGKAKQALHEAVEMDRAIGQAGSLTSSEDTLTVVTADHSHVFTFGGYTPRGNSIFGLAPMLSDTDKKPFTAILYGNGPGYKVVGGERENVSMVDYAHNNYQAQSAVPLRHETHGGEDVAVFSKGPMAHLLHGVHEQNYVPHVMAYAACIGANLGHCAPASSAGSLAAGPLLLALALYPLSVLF

inhibition, inactive:
CCOc1cccc(NC(=O)C2CCCN(S(=O)(=O)c3ccc(OC)cc3)C2)c1 (configuration not stated) -1.6%
O=c1[nH]c(=O)n(Cc2ccco2)c2c1C(C(F)(F)F)(C(F)(F)F)N=C(c1ccco1)N2 1.6%
CCN(CC)C(=O)CSc1nnc(-c2ccc(S(=O)(=O)NCc3ccccc3Cl)cc2)o1 3.4%
CCN(CC)CCN1C(=O)C(=O)/C(=C(/O)c2ccc(OC)c(OC)c2)C1c1ccccn1 (configuration not stated) -8.8%
CCCOC(=O)C1=C(C)NC2=C(C(=O)C(C(=O)OC)C(C)C2)C1c1ccc(N(C)C)cc1 (configuration not stated) 6.3%
COC(=O)c1cccc(NC(=O)CN2CCC(NC(=O)c3cc(OC)c(OC)c(OC)c3)CC2)c1 4.5%
Cn1nnnc1SCC(=O)N1CCN(Cc2ccccc2)CC1 3.1%
CCn1c(Cc2ccccc2)nnc1SCc1nc2ccccc2c(=O)[nH]1 2.9%
c1ccc(-n2ncc3c(N4CCCC4)ncnc32)cc1 4.2%
CC1(C)C2CCC1(C)C(OC(=O)CCn1ccnc1)C2 (configuration not stated) 3.3%
Cc1cc(NC(=O)CCC(=O)N(c2cccc(F)c2)C(C(=O)NC2CCCC2)c2ccncc2)no1 (configuration not stated) 2.9%
CCn1c(SCC(=O)c2ccc(Cl)s2)nnc1-c1cccs1 3.7%
COc1ccc2[nH]c3ccc(OC)cc3c2c1 6.8%
O=C(NCCN1CCOCC1)c1c(F)c(F)c(F)c(F)c1F -0.8%
CCOC(=O)c1ccc(N2C(=O)CC(Sc3nc(O)c(CC)c(=O)[nH]3)C2=O)cc1 (configuration not stated) -2.3%
CC(C)c1nc(N2CCOCC2)c(C#N)c2c1COC(C)(C)C2 -4.2%
Cc1ccc2c(c1)c1ncn(CCC3=CCCCC3)c(=O)c1n2C 1.2%
CC1(C)CC(=O)C2=C(C1)NCN(CCCN1CCOCC1)C2 3%
c1ccc2c(NCC3CCCO3)nc(-c3ccncc3)nc2c1 (configuration not stated) 3.1%
Cc1ccn2cc(C(=O)NC3CCN(Cc4ccccc4)CC3)nc2c1 -6.8%
CCC(C)(C)n1nnnc1C(c1cccs1)N1CCN(Cc2ccccc2)CC1 (configuration not stated) -10%
COc1ccc(NC(=O)CSc2nnc(-c3cccs3)n2Cc2ccco2)cc1OC 3.1%
N#CNC1=NCN(CCc2ccccc2)CN1 4.9%
C=CCN1C(=O)C(O)(CC(=O)c2ccc(Cl)cc2)c2ccccc21 (configuration not stated) 5.4%
CCc1ccc(-c2nnn(Cc3nc4ccccc4s3)n2)cc1 3%
O=C1[C@@H]2C(Cc3ccc(O)cc3)NC3(C(=O)Nc4ccc(F)cc43)[C@@H]2C(=O)N1c1ccc(F)cc1 (some centres not stated) 1.7%
COC(=O)c1ccccc1NC(=O)CN(Cc1ccccc1)S(C)(=O)=O 6%
CCCc1nc2ccccc2c(C(=O)OCc2nnc(-c3cc(OC)c(OC)c(OC)c3)o2)c1CC 1.2%
CCOC(=O)c1cc2occc2n1CC(=O)NC1CCC(C)CC1 (configuration not stated) 5.1%
CCOc1cccc(=O)c2c(C)n(CC3CCCO3)c(C)c12 (configuration not stated) -12.4%
O=C(NC1CC2CCCC(C1)N2C(=O)N1CCCCC1)C1CCCCC1 (configuration not stated) 4.8%
CCOC(=O)C1C(=O)NC(N2CCN(c3ccccc3)CC2)=NC1c1ccco1 (configuration not stated) 2.1%
CCN(Cc1cc2cc(C)ccc2[nH]c1=O)S(=O)(=O)c1ccccc1 6.4%
O=C(NCCCCO)C(F)(F)C(F)(F)C(F)(F)C(=O)NCCCCO 4.2%
Cc1cc(N2C(=O)C(=O)/C(=C(/O)c3ccccc3)C2c2cccc(Br)c2)no1 (configuration not stated) 0.9%
CN(c1nc2ccccc2n2c(-c3ccco3)nnc12)S(=O)(=O)c1ccccc1 4.7%
CC(=O)c1cccc(NC(=O)N2CCCC2C(=O)NCCC(C)C)c1 (configuration not stated) 7.2%
Cc1ccc(F)cc1NC(=O)c1cccc(N(C)C)c1 5%
CC1=C2C(=O)OC(c3ccoc3)C2(C)CCC1 (configuration not stated) 0%
CCOC(=O)CSc1nnc(-c2ccco2)n1C 3%
Cc1ccc(C(=O)OCC(=O)NCc2ccc3c(c2)OCO3)s1 3.6%
Cc1ccc(S(=O)(=O)N2CCC(C(=O)OCC(=O)N3CC(=O)Nc4ccccc43)CC2)cc1 5.7%
CCCCCNC(=O)Cc1ccc(OC)cc1 2.1%
Cc1nc(NCc2ccccc2)c(C(N)=O)c2c1COC(C)(C)C2 3%
CC(=O)N(Cc1cccs1)C1CCOC(C)(C)C1 (configuration not stated) 2.9%
CSc1nc(O)c(Cc2ccccc2)c(=O)[nH]1 0.9%
CC(C)C(NC(=O)c1cccc(S(=O)(=O)N2CCOCC2)c1)C(=O)NCCc1ccccn1 (configuration not stated) 4.3%
CSCCC1NC2(C(=O)Nc3ccc(Cl)cc32)[C@@H]2C(=O)N(C3CCCC3)C(=O)[C@H]12 (some centres not stated) 7.3%
Cc1cnc(NC(=O)CSc2nnc(-c3ccc(Cl)cc3Cl)n2N)s1 -1.5%
COc1ccc(-c2c3c(=O)n(C)c(=O)n(C)c3cn2NC(C)=O)cc1 3.2%
CCSC1=C(C#N)C(=O)n2c1cc1c2CCCC1 1.7%
Cc1cc(C(=O)N2CCN(c3ccccn3)CC2)c(C)o1 6%
COc1cccc(-c2nnc(N(C)C(=O)c3ccno3)s2)c1 2.3%
CC(=O)N1CSCC1C(=O)O (configuration not stated) 8.6%
COc1ccc(O)c(C=Nc2cc(C)on2)c1 5.7%
O=C1CSC(=O)N1CCOCCN1C(=O)CSC1=O 4.8%
COc1ccc(C2CC(c3ccc(C)cc3)Nc3nc(N)nn32)cc1 (configuration not stated) 3.3%
CC1(C)CC(=O)C(C2=NC(C)(C)Cc3ccccc32)=C(O)C1 -1%
CCn1c(SCC(=O)NCc2ccco2)nnc1-c1ccc(N)cc1 0.2%
CCOc1cc(C)c(Cl)cc1S(=O)(=O)n1nnc2ccccc21 3.6%
CC1CCCN(C(=O)Cn2c(=O)oc3ccccc32)C1 (configuration not stated) 3.7%
O=C(Nc1c(Cl)cccc1Cl)C1CCC1 3.6%
